{"source": "ChEMBL document CHEMBL3988442", "about": "“University of Dundee, Small-Polar-MMV Screening Library” (2021)", "note": "Out of some 48,000 compounds screened, about 13,000 (27%) showed an effect of 50% or more. Some of the results follow.", "data": [{"tested_on": "Wolbachia pipientis", "assay": "Anti-Wolbachia Cell-Based Screen", "type": "functional", "parameters": "scale not given: in the data most compounds retested in dose-response had high values", "conditions": "5 µM", "units": {"Percent Effect": "%"}, "values": [{"smiles": "CSCCCN1CC[C@@]2(O)CCN(c3ncccn3)C[C@H]2C1", "Percent Effect": -7.567}, {"smiles": "CCC(O)Cn1cc(C2=CCN(Cc3ccc(OC)cc3)CC2)cn1", "note": "(centres undefined)", "Percent Effect": -14.61}, {"smiles": "Cn1cc(N2C[C@@H]3CN(Cc4ccccn4)C[C@@H]3C2=O)cn1.O=C(O)C(F)(F)F.O=C(O)C(F)(F)F", "Percent Effect": -17.49}, {"smiles": "O=C(N1CCCC1)N1C[C@H]2CC[C@@H]1CN(Cc1ccncc1)C2", "Percent Effect": 3.012}, {"smiles": "Fc1cnc(N2CCO[C@H]3CN(CC4CCOC4)C[C@H]32)nc1", "note": "(some centres undefined)", "Percent Effect": 71.68}, {"smiles": "O=C(O)C(F)(F)F.c1cnc(NC[C@@H]2CCC[C@@H]3CN(Cc4cc[nH]n4)C[C@@H]32)nc1", "Percent Effect": -8.539}, {"smiles": "COc1cc(CNC(C)Cn2cccn2)cc(OC)c1OC.Cl", "note": "(centres undefined)", "Percent Effect": -0.312}, {"smiles": "Fc1ccccc1CN1C[C@@H]2OCCN(c3ncccn3)[C@@H]2C1", "Percent Effect": 1.64}, {"smiles": "O=C(O)C(F)(F)F.O=C(O)C(F)(F)F.c1cnc(N2CCO[C@H]3CN(CC4CCOCC4)C[C@H]32)nc1", "Percent Effect": 110.6}, {"smiles": "Cn1cnc(S(=O)(=O)N2CC3(CCN(Cc4ccncc4)C3)C2)c1.O=C(O)C(F)(F)F.O=C(O)C(F)(F)F.O=C(O)C(F)(F)F", "Percent Effect": 100.9}, {"smiles": "Fc1cccnc1N1CCOCC2(CCCNC2)C1", "note": "(centres undefined)", "Percent Effect": -2.668}, {"smiles": "COc1cccc(C2=CCN(CCN3CCOC3=O)CC2)c1", "Percent Effect": 5.556}, {"smiles": "O=C(O)C(F)(F)F.O=C(O)C(F)(F)F.c1cncc(OC[C@]23COC[C@H]2CN(Cc2cccs2)C3)c1", "Percent Effect": -9.167}, {"smiles": "CCN1CCCC12CCN(Cc1cccnc1OC)CC2.O=C(O)C(F)(F)F.O=C(O)C(F)(F)F", "Percent Effect": 9.255}, {"smiles": "O=C(O)C(F)(F)F.O=C(O)C(F)(F)F.c1cc(CO[C@H]2CC[C@H]3[C@H]2OCCN3Cc2nccs2)ccn1", "Percent Effect": 124.9}, {"smiles": "O=C(C1CC1)N1CCC2(CC1)CNCCO2", "Percent Effect": 0.5147}, {"smiles": "CC(Cn1cncn1)NCc1csc2c1CCCC2", "note": "(centres undefined)", "Percent Effect": -14.34}, {"smiles": "O=C(O)C(F)(F)F.O=C(O)C(F)(F)F.c1ccc(CO[C@H]2CC[C@H]3[C@H]2OCCN3Cc2nccs2)nc1", "Percent Effect": -10.71}, {"smiles": "CC(C)S(=O)(=O)N1C[C@@H](c2ccccc2)[C@H]2[C@H]1CCCCCN2C", "Percent Effect": 189.5}, {"smiles": "COc1cccc(CNC(C)Cn2cccn2)c1OC.Cl", "note": "(centres undefined)", "Percent Effect": 8.103}, {"smiles": "COc1ccc(CNC(C)Cn2cccn2)cc1F", "note": "(centres undefined)", "Percent Effect": 80.61}, {"smiles": "COc1ccc(CCNCc2ccco2)cc1OC", "Percent Effect": -22.25}, {"smiles": "Cc1noc(C)c1CNCc1ccccc1N(C)C1CCN(C)CC1", "Percent Effect": 3.422}, {"smiles": "COc1ccc2c(ccn2CCN)c1", "Percent Effect": -4.94}, {"smiles": "CN1CCCC(Cc2nccnc2Cl)CC1", "note": "(centres undefined)", "Percent Effect": 111.8}, {"smiles": "O=C(O)C(F)(F)F.O=C(O)C(F)(F)F.c1cncc(OC[C@@]23CCC[C@@H]2CN(C2CCOCC2)C3)c1", "Percent Effect": 96.07}, {"smiles": "CC(C)(C)c1cn(C[C@H]2CC3CCN2C[C@@H]3C(=O)N2CCOCC2)nn1", "note": "(some centres undefined)", "Percent Effect": -7.534}, {"smiles": "O=C(O)C(F)(F)F.O=C(O)C(F)(F)F.c1cnc(N2CCCC3(CCN(CC4CC4)C3)C2)nc1", "note": "(centres undefined)", "Percent Effect": -2.531}, {"smiles": "CC(C)(C)n1cc(C2=CCN(CCc3ccccc3)CC2)cn1", "Percent Effect": -9.314}, {"smiles": "COc1ncccc1CN1C[C@@H]2COC[C@]2(COCC2CC2)C1.O=C(O)C(F)(F)F.O=C(O)C(F)(F)F", "Percent Effect": 12.64}, {"smiles": "O=C(O)C(F)(F)F.O=C(O)C(F)(F)F.O=C1CC2(CCN(Cc3ccncc3)C2)CN1c1cccc(F)c1", "note": "(centres undefined)", "Percent Effect": 10.56}, {"smiles": "CC(=O)c1cc(C(=O)N2CC[C@@H]3CC[C@H](C2)N3C)c(=O)[nH]c1C", "Percent Effect": -5.325}, {"smiles": "CCCn1cc(C(=O)NCC(=O)NC2CC2)c(C)n1", "Percent Effect": 8.869}, {"smiles": "CC(=O)N1CCN(Cc2ccncc2)CC2(CC(=O)N(C)C2)C1.O=C(O)C(F)(F)F.O=C(O)C(F)(F)F", "note": "(centres undefined)", "Percent Effect": 112.8}, {"smiles": "COCCO[C@@H]1C[C@H]2CN(C(=O)c3ccc(C)nc3)CCN2C1", "Percent Effect": -21.72}, {"smiles": "FC(F)(F)c1cc(-c2cccs2)nc(N2CCN3CCCC3C2)n1", "note": "(centres undefined)", "Percent Effect": 58.5}, {"smiles": "O=C(O)C(F)(F)F.O=S1(=O)NCC2(CCNCC2)COc2ccccc21", "Percent Effect": -6.327}, {"smiles": "CCn1ccnc1CN1CCN(C(C)C)CC1C", "note": "(centres undefined)", "Percent Effect": -27.31}, {"smiles": "CC1=NOC2(CCN(Cc3c[nH]c4ccccc34)CC2)C1", "Percent Effect": 112.6}, {"smiles": "CCN1CCN(C(=O)COc2ccc(CN(C)S(C)(=O)=O)cc2)CC1", "Percent Effect": -1.123}, {"smiles": "Cl.O=C(C1CCCCC1)N1CC2(CCNCC2)C1", "Percent Effect": -23.98}, {"smiles": "Cc1oncc1C(=O)N1CC[C@H]2[C@H](C[C@@H](CN3CCCC3)N2C)C1.O=C(O)C(F)(F)F.O=C(O)C(F)(F)F", "Percent Effect": 90.36}, {"smiles": "Cn1ccnc1NC[C@@H]1CCC[C@@H]2CN(Cc3cccnc3)C[C@@H]21.O=C(O)C(F)(F)F", "Percent Effect": 109.4}, {"smiles": "O=C(O)C(F)(F)F.O=C(O)C(F)(F)F.O=C1[C@H]2CN(Cc3ccoc3)C[C@H]2CN1Cc1cccnc1", "Percent Effect": -13.37}, {"smiles": "CN1CC2(CCNCC2)CC1C(=O)NCCCNc1cccnc1", "note": "(centres undefined)", "Percent Effect": 9.44}, {"smiles": "CC(C)NC(=O)N1CCOC2(CCNCC2)C1", "Percent Effect": -2.285}, {"smiles": "CCS(=O)(=O)NC[C@]12COC[C@H]1CN(Cc1cccnc1)C2.O=C(O)C(F)(F)F.O=C(O)C(F)(F)F", "Percent Effect": -8.022}, {"smiles": "COc1cccc(OCC(=O)N2CCCSCC2CN2CCOCC2)c1", "note": "(centres undefined)", "Percent Effect": 8.311}, {"smiles": "O=C(Cc1ccncc1)N1C[C@H]2CC[C@@H]1CN(Cc1cccnc1)C2", "Percent Effect": -14.3}]}]}
